# Test results reported in article PMC5540273 (PLoS ONE, 2017).
# How the values were obtained:
# Conditions in all cases: concentration: 1 μM, replicates: in singlicate; n = 1
# YES = tested on: T1, YES
# T1 construct: gene YES1
# YSK1 = tested on: T2, YSK1
# T2 construct: gene STK25
# YSK4 = tested on: T3, YSK4
# T3 construct: gene MAP3K19
# ZAK = tested on: ZAK
# ZAP70 = tested on: ZAP70
# p38-alpha = tested on: T4, p38-alpha
# T4 construct: gene MAPK14
# p38-beta = tested on: T5, p38-beta
# T5 construct: gene MAPK11
# p38-delta = tested on: p38-delta
# p38-gamma = tested on: T6, p38-gamma
# T6 construct: gene MAPK12
# 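Further: KINOMEscan kinase panel screen.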
Compound,%Inh (YES) [%],%Inh (YSK1) [%],%Inh (YSK4) [%],%Inh (ZAK) [%],%Inh (ZAP70) [%],%Inh (p38-alpha) [%],%Inh (p38-beta) [%],%Inh (p38-delta) [%],%Inh (p38-gamma) [%]
Cn1ccc2ncnc(Oc3ccc(Nc4nc5ccccc5[nH]4)cc3)c21,0,0,14,0,0,5,0,16,0
COc1ccccc1-c1ccc2c(NC(=O)C3CC3)n[nH]c2n1 [SB-711239],0,0,0,0,13,26,9,6,2
COc1cc2ncnc(Nc3ccc4nc(-c5ccccc5)[nH]c4c3)c2cc1OC.Cl [GW282450],5,6,35,0,0,1,0,36,0
Cc1ccc(NC(=O)Nc2cccc(Cl)c2)cc1-c1ccc(C(=O)Nc2ccncc2)cc1 [GSK1398468],13,14,92.3,68,20,37,3,37,0
COc1cc2nccc(Nc3ccc(NC(=O)c4ccc(C)cc4)c(O)c3)c2cc1OC.Cl [GW440132],17,20,9,23,0,0,0,23,0
Cl.O=C(Nc1cccc(-c2nn3ncccc3c2-c2ccnc(Nc3cccnc3)n2)c1)c1c(F)cccc1F [GSK312879],73,0,32,28,0,3,6,24,0
O=C(Nc1ccc2c(c1)OCO2)NC1CCN(c2ccnc(Nc3ccc(F)cc3)n2)C1 (stereo not drawn) [GSK1379724],0,0,39,28,0,0,0,37,0
CCn1c(-c2cccnc2O)nc2cnccc21 [SB-736715],0,0,0,0,0,0,0,8,0
COc1ccc(Nc2nccc(NCCNC(=O)Nc3ccccc3F)n2)cc1 [GSK1379901],23,0,45,37,5,20,0,38,10
Fc1cc(Cl)ccc1Nc1ccnc2cc(I)ccc12 [GW551191],15,0,49,20,0,30,0,41,1
Cc1cc(NCC(c2ccccc2)c2ccccc2)nc(NCc2ccc(C(F)(F)F)cc2)n1 [GW497681],0,0,13,0,7,7,0,45,0
Cc1cccc(-c2nc(-c3ccc(S(C)(=O)=O)cc3)sc2-c2ccnc(NCCc3ccccc3)c2)c1,0,11,0,29,9,82,40,12,16
Cl.Oc1ccc(-c2nc(-c3ccccc3)[nH]c2-c2ccncc2)cc1 [SB-428218],17,4,13,10,0,63,0,43,0
Clc1cc(Cl)cc(Nc2ccnc(Nc3cc(Cl)cc(Cl)c3)n2)c1 [GSK175726],20,3,0,2,0,26,0,12,40
O=C(Nc1n[nH]c2cc(-c3cccc(F)c3F)ccc12)C1CC1 [SB-733894],0,0,74,0,60,0,2,0,24
Cc1ccc(NC(=O)Nc2cc(C(C)(C)C)nn2-c2ccccc2)cc1 [GSK1014915],9,0,19,26,0,99.7,87,54,50
O=C(Nc1n[nH]c2nc(-c3nccs3)c(Br)cc12)C1CCCC1 [SB-742609],10,5,62,9,0,0,0,47,0
Cn1cncc1-c1ccc2ncnc(Nc3ccc(OCc4ccccc4)cc3)c2c1 [GW320571],26,0,1,17,0,0,2,21,0
